Data from PubChem BioAssay.
Calls of active or inactive are those of the source.

Experiments:
[1] = optical density shifts of acrAB sulA E. coli – strain DRC41, OD650, 48 h, E. coli filamentation inducer project, primary screen (AID 1152); details: higher = more signal, called active from +8 up or from −8 down;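 note: E. coli MC1000 strain DRC41 lacking acrAB efflux pump and sulA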
[2] = probe aLefty1 binding on compound microarray – biochemical, small-molecule microarray, 635/667 nm fluorescence, primary screen (AID 1153); details: higher = more signal;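 note: score merges spot fluorescence with signal-to-noise ratio from the scanned slide images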
[3] = plasmodial surface anion channel blockers, osmotic lysis – cell-based, P. falciparum Indochina, OD700, 1 h, primary screen (AID 1154); details: P. falciparum Indochina infected RBC osmotic lysis, higher = more signal, called active from +8 up or from −8 down
[4] = plasmodial surface anion channel blockers, osmotic lysis – cell-based, P. falciparum Indochina, OD700, 2 h, primary screen (AID 1155);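 note: lysis reports solute entry through the parasite surface anion channel PSAC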; details: P. falciparum Indochina infected erythrocytes, higher = more signal, called active from +8 up or from −8 down
[5] = changes in parasitized red cell lysis, either direction – P. falciparum Indochina, OD700, 3 h, PSAC antagonist project, primary screen (AID 1156); details: P. falciparum-infected erythrocytes, osmotic lysis, higher = more signal, called active from +8 up or from −8 down
[6] = plasmodial surface anion channel blockers, osmotic lysis – cell-based, P. falciparum Indochina, OD700, 18 h, primary screen (AID 1157); details: P. falciparum Indochina infected erythrocytes, osmotic lysis OD700, 18 h; higher = more signal, called active from +8 up or from −8 down
[7] = S6 kinase pathway phospho-S6 level changes – cell-based, A549, cytoblot, luminescence, serum-stimulated, primary screen (AID 1158); details: 5 h, higher = more signal;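 note: serum-stimulated A549 lung adenocarcinoma cells; signal is phosphorylated S6 detected by cytoblot immunostaining with HRP secondary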
[8] = molecular target: NADPH oxidase 2 (Homo sapiens) (UniProt P04839); assay: compounds shifting NOX2 Amplex Red fluorescence – cell-based, HEK293-NOX2, PMA-stimulated, NOX inhibitor project, primary screen (AID 1159); details: 45 min, higher = more signal, called active from +8 up or from −8 down; note: test concentration not given here
NADPH oxidase 2 (Homo sapiens), sequence (P04839 whole entry, looked up): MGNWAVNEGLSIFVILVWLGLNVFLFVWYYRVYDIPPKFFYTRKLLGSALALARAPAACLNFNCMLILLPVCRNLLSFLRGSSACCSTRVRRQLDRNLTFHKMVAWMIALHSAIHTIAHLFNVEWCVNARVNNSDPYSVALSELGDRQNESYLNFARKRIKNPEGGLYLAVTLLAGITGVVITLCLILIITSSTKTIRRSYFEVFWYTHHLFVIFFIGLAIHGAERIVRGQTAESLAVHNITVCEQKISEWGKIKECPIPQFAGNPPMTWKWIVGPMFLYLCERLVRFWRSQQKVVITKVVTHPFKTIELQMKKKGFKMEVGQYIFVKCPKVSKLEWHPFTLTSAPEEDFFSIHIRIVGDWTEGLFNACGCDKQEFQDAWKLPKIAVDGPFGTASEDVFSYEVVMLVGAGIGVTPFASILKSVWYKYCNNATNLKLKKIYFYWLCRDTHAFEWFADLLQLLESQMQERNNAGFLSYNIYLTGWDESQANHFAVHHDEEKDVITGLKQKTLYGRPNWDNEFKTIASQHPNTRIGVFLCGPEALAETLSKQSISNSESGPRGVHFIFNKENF

[9] = molecular target: NADPH oxidase 4 (Homo sapiens) (UniProt Q9NPH5); assay: compounds shifting NOX4 Amplex Red fluorescence – cell-based, HEK293-NOX4, tetracycline-induced, NOX inhibitor project, primary screen (AID 1160); details: HEK293-NOX4, Amplex Red H2O2 fluorescence, 45 min; higher = more signal, called active from +8 up or from −8 down
NADPH oxidase 4 (Homo sapiens), sequence (Q9NPH5 whole entry, looked up): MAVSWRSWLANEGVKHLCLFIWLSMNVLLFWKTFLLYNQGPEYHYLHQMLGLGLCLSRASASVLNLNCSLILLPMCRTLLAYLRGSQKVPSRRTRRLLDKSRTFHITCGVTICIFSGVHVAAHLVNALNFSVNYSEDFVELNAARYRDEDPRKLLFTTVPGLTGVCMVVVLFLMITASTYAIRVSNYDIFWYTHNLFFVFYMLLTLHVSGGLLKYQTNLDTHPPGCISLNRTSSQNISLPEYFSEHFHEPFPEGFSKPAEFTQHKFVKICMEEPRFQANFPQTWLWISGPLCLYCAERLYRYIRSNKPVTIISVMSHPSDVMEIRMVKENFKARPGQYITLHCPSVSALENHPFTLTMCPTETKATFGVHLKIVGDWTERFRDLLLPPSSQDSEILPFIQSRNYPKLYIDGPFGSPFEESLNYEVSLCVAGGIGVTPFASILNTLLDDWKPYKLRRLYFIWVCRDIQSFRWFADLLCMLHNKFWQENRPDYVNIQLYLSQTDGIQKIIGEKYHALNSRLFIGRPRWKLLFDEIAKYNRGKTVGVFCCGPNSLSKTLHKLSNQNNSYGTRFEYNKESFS

[10] = molecular target: NADPH oxidase 5 (Homo sapiens) (UniProt Q96PH1); assay: compounds shifting NOX5 Amplex Red fluorescence – cell-based, HEK293-NOX5, NOX inhibitor project, primary screen (AID 1161); details: HEK293-NOX5, ionomycin, 45 min, higher = more signal
NADPH oxidase 5 (Homo sapiens), sequence (Q96PH1 whole entry, looked up): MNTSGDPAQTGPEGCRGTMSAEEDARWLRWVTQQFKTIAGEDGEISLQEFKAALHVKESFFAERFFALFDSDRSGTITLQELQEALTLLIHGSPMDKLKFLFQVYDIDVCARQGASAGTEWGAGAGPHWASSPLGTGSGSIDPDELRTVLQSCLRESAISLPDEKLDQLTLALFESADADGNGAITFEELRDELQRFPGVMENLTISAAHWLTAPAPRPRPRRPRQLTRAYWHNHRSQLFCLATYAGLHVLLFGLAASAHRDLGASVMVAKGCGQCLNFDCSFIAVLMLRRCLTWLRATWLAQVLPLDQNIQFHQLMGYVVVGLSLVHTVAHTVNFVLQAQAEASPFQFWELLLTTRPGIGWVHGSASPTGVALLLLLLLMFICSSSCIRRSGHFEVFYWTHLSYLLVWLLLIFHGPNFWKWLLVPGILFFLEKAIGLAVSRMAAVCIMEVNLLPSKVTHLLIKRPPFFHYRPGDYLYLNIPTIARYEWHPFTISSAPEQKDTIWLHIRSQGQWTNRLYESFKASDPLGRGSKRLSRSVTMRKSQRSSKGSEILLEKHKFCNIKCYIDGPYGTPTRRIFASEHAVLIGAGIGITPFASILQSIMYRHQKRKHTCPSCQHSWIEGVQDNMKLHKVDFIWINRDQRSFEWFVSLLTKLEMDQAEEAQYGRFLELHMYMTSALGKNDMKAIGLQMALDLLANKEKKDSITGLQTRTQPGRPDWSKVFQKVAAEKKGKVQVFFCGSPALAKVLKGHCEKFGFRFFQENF

[11] = compound effects on lung adenocarcinoma cell viability – A549, calcein-AM fluorescence, 48 h, basal, profiling panel (AID 1162); details: higher = more signal; note: test concentration not given here
[12] = compound effects on differentiated 3T3-L1 adipocyte viability – cell-based, 3T3-L1 adipocytes, calcein-AM fluorescence, 48 h, basal, profiling panel (AID 1163); details: 3T3-L1 adipocytes viability, higher = more signal; note: test concentration not given here
[13] = compound effects on hepatocellular carcinoma cell viability – HepG2, calcein-AM fluorescence, 48 h, basal, profiling panel (AID 1164); details: higher = more signal; note: test concentration not given here
[14] = compound effects on multiple myeloma cell viability – MM1S, calcein-AM fluorescence, 48 h, basal, profiling panel (AID 1165); details: higher = more signal;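 note: viability of MM1S multiple myeloma cells under basal unstimulated conditions; test concentration not given here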
[15] = calcein-AM signal in unstimulated myeloma cells – cell-based, calcein-AM fluorescence, 48 h, PK04 Diversity Set, profiling panel (AID 1166); details: RPMI8226 myeloma viability, higher = more signal;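 note: cells grown under basal conditions without added stimulus; test concentration not given here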
[16] = JC-1 mitochondrial signal, unstimulated HepG2 cells – cell-based, JC-1 fluorescence, 24 h, 100 nL compound, profiling panel (AID 1167); details: HepG2 mitochondrial potential, higher = more signal; note: test concentration not given here
[17] = JC-1 mitochondrial signal, unstimulated adipocytes – cell-based, JC-1 fluorescence, 3T3-L1 adipocytes, 24 h, 100 nL compound, profiling panel (AID 1168); details: JC-1 mitochondrial fluorescence, higher = more signal, called active from +8 up or from −8 down; note: test concentration not given here
[18] = JC-1 mitochondrial signal, unstimulated myeloma cells – cell-based, JC-1 fluorescence, RPMI8226, 24 h, 100 nL compound, profiling panel (AID 1169); details: JC-1 mitochondrial potential fluorescence, higher = more signal; note: test concentration not given here
[19] = JC-1 mitochondrial signal, unstimulated MM1S myeloma – cell-based, JC-1 fluorescence, 24 h, 100 nL compound, profiling panel (AID 1170); details: MM1S mitochondrial potential, higher = more signal; note: test concentration not given here
[20] = resazurin metabolic signal in A549 cells – cell-based, resazurin fluorescence, 24 h, PK04 Diversity Set, profiling panel (AID 1171); details: A549 viability, higher = more signal, called active from +8 up or from −8 down; note: test concentration not given here

Row | SMILES | z-score [1] | composite z-score [2] | z-score [3] | z-score [4] | z-score [5] | z-score [6] | z-score [7] | z-score [8] | z-score [9] | z-score [10] | z-score [11] | z-score [12] | z-score [13] | z-score [14] | z-score [15] | z-score [16] | z-score [17] | z-score [18] | z-score [19] | z-score [20]
1 | CCOC(=O)[C@H]1C/C=C/C[C@H](C(=O)OCC)C(=O)O[C@H]2[C@@H](OC)O[C@H](CO)[C@@H](OC(=O)c3c(OC)cccc3OC)[C@@H]2OC1=O | -0.664 (inactive) | 0.446 | 13.5 (active) | 2.34 (inactive) | -0.083 (inactive) | 1.2 (inactive) | 0.122 | -3.32 (inactive) | -0.754 (inactive) | -3.76 | -4.24 | 0.125 | -4.96 | -3.3 | -4.09 | -3.48 | 0.154 (inactive) | -0.999 | -1.96 | -4.38 (inactive)
2 | O=C1c2ccccc2[C@](Cc2ccccc2I)(C(=O)NCCN2CCOCC2)[C@H](c2ccc(CO)cc2)N1Cc1ccccc1Cl | 0.065 (inactive) | 0.559 | 11.7 (active) | 1.47 (inactive) | 1.01 (inactive) | 0.818 (inactive) | -0.0261 | -0.136 (inactive) | 0.707 (inactive) | 0.608 | 0.537 | 0.261 | 0.63 | -1.66 | -1.88 | 1.77 | -0.585 (inactive) | -0.273 | 0.918 | 0.928 (inactive)
3 | COCCOC(=O)N1C(=O)[C@@]2(c3cc(C#CCCO)ccc31)[C@H](C(=O)N1CCCCCCC1)[C@H]1C(=O)O[C@H](c3ccccc3)[C@H](c3ccccc3)N1[C@@H]2c1ccc(OCCO)cc1 | 0.712 (inactive) | 2.45 | 7.78 (inactive) | 1.37 (inactive) | -1.22 (inactive) | 0.982 (inactive) | -0.215 | 0.931 (inactive) | 0.94 (inactive) | 0.603 | 0.338 | 1.74 | 0.155 | -0.284 | -1.54 | -1.68 | -1.47 (inactive) | -1.25 | -1.02 | 0.76 (inactive)
4 | COCC(=C=CC[C@@H](O)c1cccc(OCCO)c1)C[C@@H](O)c1ccccn1 | 0.335 (inactive) | 0.0903 | 12 (active) | 1.42 (inactive) | 0.97 (inactive) | 0.675 (inactive) | -0.613 | 1.96 (inactive) | 0.744 (inactive) | 0.254 | 0.492 | -0.0288 | -0.112 | 0.265 | -0.51 | 0.00274 | 0.613 (inactive) | 0.00702 | -0.0149 | 0.391 (inactive)
5 | COc1cc(C(O)C2C=CC3C(=O)NC(=O)C3N2Nc2ccccn2)cc(OC)c1OC (stereo not given) | -1.57 (inactive) | 0.19 | 0.0115 (inactive) | 0.297 (inactive) | -0.928 (inactive) | 0.409 (inactive) | -1.21 | -1.42 (inactive) | -3.26 (inactive) | -2.9 | -0.928 | -0.66 | -1.31 | -0.494 | 0.611 | -1.2 | -0.524 (inactive) | -0.0982 | -0.0424 | -0.706 (inactive)
6 | C=CCOC(=O)[C@@H]1[C@H]2C(=O)O[C@H](c3ccccc3)[C@H](c3ccccc3)N2[C@H](c2ccc(OCCOC(=O)[C@H]3C[C@H]4C(=O)N5CCC[C@H]5C(=O)N4[C@H]3c3ccc(O)cc3)cc2)[C@@]12C(=O)Nc1ccc(I)cc12 | 0.371 (inactive) | 0.19 | 1.37 (inactive) | -0.552 (inactive) | 0.777 (inactive) | -1.37 (inactive) | 0.718 | 0.986 (inactive) | 1.1 (inactive) | 1.36 | 0.0077 | 0.205 | -1.02 | -1.75 | -1.31 | -1.7 | 1.24 (inactive) | -0.81 | -1.27 | -0.685 (inactive)
7 | [N-]=[N+]=Nc1ccccc1[C@@H]1OC(c2ccc(OCCCO)cc2)=N[C@]1(CCS(=O)(=O)c1ccccc1)C(N)=O | 0.307 (inactive) | 0.572 | 29.1 (active) | 26.1 (active) | 1.26 (inactive) | 5.2 (inactive) | 0.0742 | -1.8 (inactive) | 2.14 (inactive) | 0.903 | -0.811 | -0.267 | -0.554 | -0.648 | 0.0806 | -2.73 | -1.91 (inactive) | -0.0842 | -0.305 | 0.404 (inactive)
8 | COc1ccccc1CN1C(=O)c2ccccc2[C@@]2(Cc3ccccc3N(CC(C)C)C2=O)[C@@H]1c1ccc(CO)cc1 | -0.12 (inactive) | -0.827 | 0.226 (inactive) | 0.215 (inactive) | 0.297 (inactive) | 0.109 (inactive) | 0.0317 | -0.0964 (inactive) | 0.11 (inactive) | 1.12 | 0.211 | 0.444 | -0.385 | -0.481 | -0.0712 | -0.204 | 0.211 (inactive) | -0.887 | -0.0409 | -1.03 (inactive)
9 | O=C1[C@@]23C=C(Br)[C@H](C[C@@H]2CCOC3)[C@@]12CO2 | -0.0625 (inactive) | -0.216 | -0.306 (inactive) | -0.261 (inactive) | -0.0502 (inactive) | 0.0369 (inactive) | -0.31 | -0.172 (inactive) | 0.723 (inactive) | -0.34 | 0.845 | -0.711 | -0.0809 | -1.89 | -0.491 | -1.08 | -0.0633 (inactive) | -0.849 | -0.688 | -0.309 (inactive)
